Laboratory results: the supplement of paper PMC11732987, “Enantioselective OTUD7B fragment discovery through chemoproteomics screening and high-throughput optimisation” (Communications Chemistry, 2025)

How the values were obtained:
Assay in all cases: log2 ratio of Biotin-Ahx-Ub-VS probe labelling (fragment/DMSO); higher = less target engagement (more negative = stronger competition), active = hit call of the paper (q ≤ 0.05, log2 ratio ≤ -1)
Conditions in all cases: compound concentration: 200 uM; treatment time: 3 h
OTUD6B = target: T1, OTUD6B (UniProt Q8N6M0)
T1 sequence (whole entry): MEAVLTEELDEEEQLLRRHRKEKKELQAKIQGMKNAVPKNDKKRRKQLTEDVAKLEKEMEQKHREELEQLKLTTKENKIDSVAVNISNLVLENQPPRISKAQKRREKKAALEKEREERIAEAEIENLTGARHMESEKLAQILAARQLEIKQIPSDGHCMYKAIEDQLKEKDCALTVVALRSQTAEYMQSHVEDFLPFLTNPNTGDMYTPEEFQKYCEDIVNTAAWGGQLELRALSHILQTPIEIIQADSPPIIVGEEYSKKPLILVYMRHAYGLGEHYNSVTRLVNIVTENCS
Outline: (§1)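 Lysate from HEK293T cells, 495 µg per sample in Tris/CHAPS/IGEPAL buffer with protease inhibitors, was treated for 3 h in triplicate with fragment at 200 µM or vehicle. Biotin-Ahx-Ub-VS was next added at 0.5 µM final for 1 h. The labelled DUBs were enriched with NeutrAvidin, digested with LysC and trypsin, and run by diaPASEF LC-MS/MS, with values given as average log2 fragment/vehicle ratios by unpaired t-test on global-median-normalised Spectronaut quantities of proteins with ≥2 unique peptides.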

OTUD7B = target: T2, OTUD7B (UniProt Q6GQQ9)
T2 sequence (whole entry): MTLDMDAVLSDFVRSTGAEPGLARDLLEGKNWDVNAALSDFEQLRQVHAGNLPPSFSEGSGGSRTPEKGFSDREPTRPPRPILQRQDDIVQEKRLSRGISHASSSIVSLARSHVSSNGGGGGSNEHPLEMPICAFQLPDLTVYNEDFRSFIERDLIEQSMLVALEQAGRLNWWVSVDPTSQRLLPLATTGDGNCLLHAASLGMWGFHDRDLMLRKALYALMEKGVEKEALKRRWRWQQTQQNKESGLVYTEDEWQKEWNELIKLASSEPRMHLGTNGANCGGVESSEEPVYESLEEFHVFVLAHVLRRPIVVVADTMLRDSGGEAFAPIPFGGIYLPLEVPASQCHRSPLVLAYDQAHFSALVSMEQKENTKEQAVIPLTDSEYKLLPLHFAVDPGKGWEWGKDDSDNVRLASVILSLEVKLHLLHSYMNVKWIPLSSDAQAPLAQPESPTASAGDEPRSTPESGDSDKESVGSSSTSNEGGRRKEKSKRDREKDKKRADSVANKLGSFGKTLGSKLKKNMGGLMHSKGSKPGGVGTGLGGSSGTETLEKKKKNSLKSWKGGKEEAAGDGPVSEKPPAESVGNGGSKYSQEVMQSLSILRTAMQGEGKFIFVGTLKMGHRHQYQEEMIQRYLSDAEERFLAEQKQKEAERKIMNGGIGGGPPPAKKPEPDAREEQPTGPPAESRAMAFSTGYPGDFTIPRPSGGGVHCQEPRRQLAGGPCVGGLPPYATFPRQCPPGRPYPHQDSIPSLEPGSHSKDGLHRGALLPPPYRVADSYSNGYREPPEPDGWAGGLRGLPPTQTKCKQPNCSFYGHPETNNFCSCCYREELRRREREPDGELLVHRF
Outline: as §1

PRPF8 = PRPF8 (UniProt Q6P2Q9)
Outline: as §1

PSMD7 = target: T3, PSMD7 (UniProt P51665)
T3 sequence (whole entry): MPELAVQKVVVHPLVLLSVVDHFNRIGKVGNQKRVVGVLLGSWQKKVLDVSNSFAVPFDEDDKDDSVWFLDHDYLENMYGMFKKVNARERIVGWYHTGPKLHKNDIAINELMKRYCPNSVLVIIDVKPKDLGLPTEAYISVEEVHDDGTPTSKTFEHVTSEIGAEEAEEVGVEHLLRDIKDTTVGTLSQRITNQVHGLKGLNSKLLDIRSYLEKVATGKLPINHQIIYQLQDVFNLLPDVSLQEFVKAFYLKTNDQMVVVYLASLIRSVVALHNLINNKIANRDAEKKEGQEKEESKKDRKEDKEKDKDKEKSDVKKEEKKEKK
Outline: as §1

UCHL1 = UCHL1 (UniProt P09936)
Outline: as §1

UCHL3 = target: T4, UCHL3 (UniProt P15374)
T4 sequence (whole entry): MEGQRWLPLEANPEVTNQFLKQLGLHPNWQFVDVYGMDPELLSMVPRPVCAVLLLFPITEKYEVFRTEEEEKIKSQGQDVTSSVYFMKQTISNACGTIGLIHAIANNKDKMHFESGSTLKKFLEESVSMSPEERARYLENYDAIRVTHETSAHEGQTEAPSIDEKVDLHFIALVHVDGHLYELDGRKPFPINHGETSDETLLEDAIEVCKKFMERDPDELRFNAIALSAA
Outline: as §1

UCHL5 = target: T5, UCHL5 (UniProt Q9Y5K5)
T5 sequence (whole entry): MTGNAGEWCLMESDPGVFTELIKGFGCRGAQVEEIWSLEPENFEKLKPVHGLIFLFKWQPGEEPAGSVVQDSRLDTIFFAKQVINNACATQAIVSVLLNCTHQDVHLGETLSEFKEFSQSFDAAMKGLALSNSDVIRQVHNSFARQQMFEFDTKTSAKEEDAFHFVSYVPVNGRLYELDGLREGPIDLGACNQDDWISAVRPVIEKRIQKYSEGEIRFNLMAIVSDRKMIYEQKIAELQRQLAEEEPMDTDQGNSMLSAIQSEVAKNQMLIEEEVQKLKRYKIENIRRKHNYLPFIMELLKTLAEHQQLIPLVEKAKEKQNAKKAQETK
Outline: as §1

USP10 = USP10 (UniProt Q14694)
Outline: as §1

USP15 = target: T6, USP15 (UniProt Q9Y4E8)
T6 sequence (whole entry): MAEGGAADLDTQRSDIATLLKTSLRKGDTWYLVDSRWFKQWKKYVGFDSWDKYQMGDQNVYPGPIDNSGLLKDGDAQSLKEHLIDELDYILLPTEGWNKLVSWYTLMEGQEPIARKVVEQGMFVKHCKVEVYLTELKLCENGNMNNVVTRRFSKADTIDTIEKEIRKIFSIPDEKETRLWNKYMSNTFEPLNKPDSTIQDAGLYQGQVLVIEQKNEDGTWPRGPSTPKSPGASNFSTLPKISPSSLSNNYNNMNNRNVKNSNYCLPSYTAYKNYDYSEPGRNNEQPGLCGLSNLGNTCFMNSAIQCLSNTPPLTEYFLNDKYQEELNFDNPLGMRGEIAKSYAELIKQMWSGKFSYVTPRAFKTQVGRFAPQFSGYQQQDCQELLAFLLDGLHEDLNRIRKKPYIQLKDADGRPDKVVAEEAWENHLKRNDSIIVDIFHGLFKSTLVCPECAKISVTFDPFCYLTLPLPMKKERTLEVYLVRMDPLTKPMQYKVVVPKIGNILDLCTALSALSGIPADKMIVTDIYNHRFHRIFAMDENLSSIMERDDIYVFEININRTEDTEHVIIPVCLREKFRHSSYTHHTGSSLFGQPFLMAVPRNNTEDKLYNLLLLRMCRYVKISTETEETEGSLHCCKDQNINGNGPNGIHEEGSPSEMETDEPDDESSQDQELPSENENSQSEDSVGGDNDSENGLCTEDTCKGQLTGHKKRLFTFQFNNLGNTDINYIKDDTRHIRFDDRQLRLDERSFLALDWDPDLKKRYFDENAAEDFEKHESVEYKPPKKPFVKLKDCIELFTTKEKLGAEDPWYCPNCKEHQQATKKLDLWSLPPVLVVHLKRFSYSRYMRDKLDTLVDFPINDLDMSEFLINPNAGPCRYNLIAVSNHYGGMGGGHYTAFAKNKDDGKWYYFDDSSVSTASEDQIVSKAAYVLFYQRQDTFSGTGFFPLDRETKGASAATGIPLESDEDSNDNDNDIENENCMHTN
Outline: as §1

USP16 = USP16 (UniProt Q9Y5T5)
Outline: as §1

Measured: log2 ratio of Biotin-Ahx-Ub-VS probe labelling

Sequence of USP10 (Q14694 whole entry): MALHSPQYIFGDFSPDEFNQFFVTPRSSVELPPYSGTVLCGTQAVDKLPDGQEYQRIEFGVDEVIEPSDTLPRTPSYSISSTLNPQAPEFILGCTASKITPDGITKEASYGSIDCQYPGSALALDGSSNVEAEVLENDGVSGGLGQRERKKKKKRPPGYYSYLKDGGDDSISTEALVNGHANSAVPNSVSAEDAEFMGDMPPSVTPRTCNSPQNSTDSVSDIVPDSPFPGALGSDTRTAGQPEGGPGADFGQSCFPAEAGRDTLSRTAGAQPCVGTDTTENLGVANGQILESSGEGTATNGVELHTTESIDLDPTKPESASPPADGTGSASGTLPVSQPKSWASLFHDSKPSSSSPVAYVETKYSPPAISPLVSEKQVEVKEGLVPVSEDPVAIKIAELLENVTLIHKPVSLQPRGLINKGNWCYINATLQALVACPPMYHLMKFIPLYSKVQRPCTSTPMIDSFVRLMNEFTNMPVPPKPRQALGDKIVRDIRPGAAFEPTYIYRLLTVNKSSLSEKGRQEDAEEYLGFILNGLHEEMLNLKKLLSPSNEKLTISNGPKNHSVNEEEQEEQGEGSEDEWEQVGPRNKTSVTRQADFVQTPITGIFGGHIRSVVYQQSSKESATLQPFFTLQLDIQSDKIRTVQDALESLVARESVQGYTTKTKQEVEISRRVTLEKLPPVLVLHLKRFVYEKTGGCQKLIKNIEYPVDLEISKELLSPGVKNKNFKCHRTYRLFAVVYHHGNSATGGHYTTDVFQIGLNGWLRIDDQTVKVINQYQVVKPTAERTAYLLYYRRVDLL
Sequence of USP16 (Q9Y5T5 whole entry, looked up): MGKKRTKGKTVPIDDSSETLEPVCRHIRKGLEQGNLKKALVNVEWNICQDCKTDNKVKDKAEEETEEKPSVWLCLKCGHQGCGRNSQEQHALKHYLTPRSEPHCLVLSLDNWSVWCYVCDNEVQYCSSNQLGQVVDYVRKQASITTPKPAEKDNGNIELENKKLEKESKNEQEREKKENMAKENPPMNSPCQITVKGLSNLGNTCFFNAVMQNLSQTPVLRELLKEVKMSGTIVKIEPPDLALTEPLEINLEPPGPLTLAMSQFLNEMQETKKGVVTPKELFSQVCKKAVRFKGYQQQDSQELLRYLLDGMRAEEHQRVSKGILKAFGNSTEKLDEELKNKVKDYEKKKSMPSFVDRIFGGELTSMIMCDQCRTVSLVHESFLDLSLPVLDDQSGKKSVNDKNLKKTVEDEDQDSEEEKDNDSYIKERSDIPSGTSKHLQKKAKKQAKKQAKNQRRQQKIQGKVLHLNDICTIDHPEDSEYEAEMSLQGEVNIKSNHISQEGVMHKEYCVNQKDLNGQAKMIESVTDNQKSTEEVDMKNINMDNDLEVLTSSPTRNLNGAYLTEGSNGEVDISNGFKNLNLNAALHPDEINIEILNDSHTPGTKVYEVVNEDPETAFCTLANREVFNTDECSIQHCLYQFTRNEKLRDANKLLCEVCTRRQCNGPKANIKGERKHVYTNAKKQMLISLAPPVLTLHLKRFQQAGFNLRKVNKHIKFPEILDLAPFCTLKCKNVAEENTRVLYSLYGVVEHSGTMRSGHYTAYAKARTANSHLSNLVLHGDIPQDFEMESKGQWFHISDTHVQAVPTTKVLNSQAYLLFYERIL
Sequence of UCHL1 (P09936 whole entry, looked up): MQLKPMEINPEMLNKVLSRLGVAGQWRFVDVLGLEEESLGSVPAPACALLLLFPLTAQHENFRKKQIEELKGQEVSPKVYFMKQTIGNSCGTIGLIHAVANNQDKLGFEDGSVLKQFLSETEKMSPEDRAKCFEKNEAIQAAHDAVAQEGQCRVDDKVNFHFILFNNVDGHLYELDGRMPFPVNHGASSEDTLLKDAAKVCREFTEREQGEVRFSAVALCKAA

O=C(CCl)N(C1=CCCCC1)C1CC1
inactive: OTUD6B -0.00924 | OTUD7B -0.39 | PRPF8 0.215 | PSMD7 0.0445 | UCHL3 0.218 | UCHL5 -0.186 | USP10 -0.112 | USP15 -0.209 | USP16 -0.193
active: UCHL1 -1.24
